Reference: PubChem BioAssay (EPA / NIEHS)
Records with an inconclusive call do not appear. Calls of active or inactive are those of the source. Rule for the calls: active = hit-call score of the fitted dose curve at least 0.9, where 1 is the maximum; inconclusive = response in the unintended direction; inactive = score below 0.9.

target: human CYP4F12, CYP4F12 (gene 66002) (UniProt Q9HCS2); assay: NVS_ADME_hCYP4F12: NovaScreen (NVS) CYP450-related Enzyme Activity (ADME) Assay for human CYP4F12 (AID 2283111)
Outline: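 Recombinant enzyme with a fluorescent substrate, signal read at 0.5 h post-dose; activity loss analysed relative to acetonitrile. Compounds first run in duplicate at 10 uM, with follow-up concentration-response testing of actives.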

human CYP4F12, CYP4F12 (gene 66002), sequence (Q9HCS2 whole entry, looked up): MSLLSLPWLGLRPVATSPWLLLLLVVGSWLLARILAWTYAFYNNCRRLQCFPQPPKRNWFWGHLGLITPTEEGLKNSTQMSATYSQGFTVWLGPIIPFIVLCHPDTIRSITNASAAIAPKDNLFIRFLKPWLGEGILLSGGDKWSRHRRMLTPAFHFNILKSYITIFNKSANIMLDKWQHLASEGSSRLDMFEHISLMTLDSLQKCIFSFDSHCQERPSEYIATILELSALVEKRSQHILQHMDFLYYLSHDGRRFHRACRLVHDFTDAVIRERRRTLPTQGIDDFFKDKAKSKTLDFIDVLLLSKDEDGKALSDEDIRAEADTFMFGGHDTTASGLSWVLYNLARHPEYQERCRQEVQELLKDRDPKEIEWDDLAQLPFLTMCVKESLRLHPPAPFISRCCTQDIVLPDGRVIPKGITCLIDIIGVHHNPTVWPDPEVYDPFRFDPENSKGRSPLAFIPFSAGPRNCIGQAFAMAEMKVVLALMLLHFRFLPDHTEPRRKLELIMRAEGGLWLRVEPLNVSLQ

Compound | outcome | AC50
Nc1nc(Cl)nc2c1ncn2[C@H]1C[C@H](O)[C@@H](CO)O1 | inactive | 
CCCCCCCC(=O)O |  | 4.61 µM (active)
CC(C)CCCCCCc1ccc(O)cc1 | inactive | 
CCc1ccc(O)c(C(C)(C)C)c1 | inactive | 
CC[C@H](C)C(=O)O[C@H]1C[C@@H](C)C=C2C=C[C@H](C)[C@H](CC[C@@H]3C[C@@H](O)CC(=O)O3)[C@H]21 | inactive | 
CCOC(N)=O | inactive | 
CN1CCC[C@H]1c1cccnc1 | inactive | 
CNC(=O)[C@H]1O[C@@H](n2cnc3c(NCc4cc(Cl)ccc4OCc4cc(C)no4)ncnc32)[C@H](O)[C@@H]1N | inactive | 
CCN(CC)CCNc1ccc(CNC=O)c2sc3ccc(OC)cc3c(=O)c12 |  | 1.41 µM (active)
CC(C)NCC(O)c1ccc(O)c(O)c1 (stereo not drawn) |  | 2.13 µM (active)
CN(C)C(=O)NC1(c2ccccc2)CCN(CC[C@@]2(c3ccc(F)c(F)c3)CN(C(=O)c3ccccc3)CCO2)CC1 | inactive | 
O=C=NCCCCCCN=C=O |  | 0.884 µM (active)
Cc1occc1C(=O)Nc1ccc(C(=O)N2CCC(F)(F)/C(=C\C(=O)N3CCC(N4CCCCC4)CC3)c3ccccc32)cc1 |  | 1.24 µM (active)
COc1cccc([C@H](O)C2CCN(CCc3ccc(F)cc3)CC2)c1OC |  | 0.441 µM (active)
COC(=O)CCC(=O)OC | inactive | 

target: rat CYP1A2, Cyp1a2 (gene 24297) (UniProt P04799); assay: NVS_ADME_rCYP1A2: NovaScreen (NVS) CYP450-related Enzyme Activity (ADME) Assay for rat CYP1A2 (AID 2283115)
Outline: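 Primary testing ran in duplicate at 10 uM, with actives re-tested across concentration series. Fluorescence intensity from substrate turnover by recombinant protein, measured 1 hour post-dosing, with signal loss scored against acetonitrile vehicle.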

rat CYP1A2, Cyp1a2 (gene 24297), sequence (P04799 whole entry, looked up): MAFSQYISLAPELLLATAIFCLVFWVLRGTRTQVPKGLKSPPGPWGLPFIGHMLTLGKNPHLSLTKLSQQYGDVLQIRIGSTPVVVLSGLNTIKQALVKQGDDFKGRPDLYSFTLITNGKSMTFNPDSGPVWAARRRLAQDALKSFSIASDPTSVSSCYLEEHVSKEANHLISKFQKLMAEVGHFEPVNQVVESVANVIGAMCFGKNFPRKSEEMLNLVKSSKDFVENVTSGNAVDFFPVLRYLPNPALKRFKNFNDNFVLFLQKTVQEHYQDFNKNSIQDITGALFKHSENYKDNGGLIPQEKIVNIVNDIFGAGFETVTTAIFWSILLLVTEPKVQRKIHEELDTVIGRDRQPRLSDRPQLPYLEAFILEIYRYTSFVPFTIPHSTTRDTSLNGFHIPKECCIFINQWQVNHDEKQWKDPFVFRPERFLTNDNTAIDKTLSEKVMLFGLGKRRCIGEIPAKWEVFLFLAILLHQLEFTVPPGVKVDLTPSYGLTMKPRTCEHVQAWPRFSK

Compound | outcome | AC50
O=C1OC2(c3cc(Br)c(O)c(Br)c3Oc3c2cc(Br)c(O)c3Br)c2c(Cl)c(Cl)c(Cl)c(Cl)c21 | inactive | 
CCN(CC)c1ccc2c(C)cc(=O)oc2c1 |  | 8.15 µM (active)
c1ccc2sc(SN(C3CCCCC3)C3CCCCC3)nc2c1 | inactive | 
CCOC(=O)C1=NOC(c2ccccc2)(c2ccccc2)C1 | inactive | 
O=C1c2ccccc2C(=O)c2c(O)ccc(O)c21 | inactive | 
NC(=S)NNC(N)=S | inactive | 
CNNCc1ccc(C(=O)NC(C)C)cc1 | inactive | 
CCCCCCC(C)OC(=O)CCCCC(=O)OC(C)CCCCCC (stereo not drawn) | inactive | 

test system: rat CYP2B1, gene 24300; assay: NVS_ADME_rCYP2B1: NovaScreen (NVS) CYP450-related Enzyme Activity (ADME) Assay for rat CYP2B1 (AID 2283117)
Outline: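 Cell-free fluorescence enzyme assay, recombinant rat CYP2B1, 0.75 h after dosing. Single-concentration duplicates at 10 uM preceded concentration series (max 20 uM) for actives; acetonitrile as negative-control baseline.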

Compound | AC50 | outcome
Cc1cc(O)cc(C)c1Cl | 16.7 µM (active) | 
CCCCCCC(C)OC(=O)COc1nc(F)c(Cl)c(N)c1Cl (stereo not drawn) | 6.09 µM (active) | 
BrC1CCC(Br)C(Br)CCC(Br)C(Br)CCC1Br (stereo not drawn) |  | inactive
CCCCOC(=O)C(C)Oc1ccc(Oc2ccc(C(F)(F)F)cn2)cc1 (stereo not drawn) |  | inactive

target: human Acetylcholinesterase (AChE), ACHE (gene 43) (UniProt P22303); assay: NVS_ENZ_hAChE: NovaScreen (NVS) Enzymatic Assay for human Acetylcholinesterase (AChE) (AID 2283129)
Outline: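 Actives from a duplicate single-point screen (25 uM) were followed up in concentration series. Enzyme activity read by absorbance (colorimetric) 0.33 hour after dosing, cell-free, normalized to DMSO, with loss of signal scored.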

human Acetylcholinesterase (AChE), ACHE (gene 43), sequence (P22303 whole entry, looked up): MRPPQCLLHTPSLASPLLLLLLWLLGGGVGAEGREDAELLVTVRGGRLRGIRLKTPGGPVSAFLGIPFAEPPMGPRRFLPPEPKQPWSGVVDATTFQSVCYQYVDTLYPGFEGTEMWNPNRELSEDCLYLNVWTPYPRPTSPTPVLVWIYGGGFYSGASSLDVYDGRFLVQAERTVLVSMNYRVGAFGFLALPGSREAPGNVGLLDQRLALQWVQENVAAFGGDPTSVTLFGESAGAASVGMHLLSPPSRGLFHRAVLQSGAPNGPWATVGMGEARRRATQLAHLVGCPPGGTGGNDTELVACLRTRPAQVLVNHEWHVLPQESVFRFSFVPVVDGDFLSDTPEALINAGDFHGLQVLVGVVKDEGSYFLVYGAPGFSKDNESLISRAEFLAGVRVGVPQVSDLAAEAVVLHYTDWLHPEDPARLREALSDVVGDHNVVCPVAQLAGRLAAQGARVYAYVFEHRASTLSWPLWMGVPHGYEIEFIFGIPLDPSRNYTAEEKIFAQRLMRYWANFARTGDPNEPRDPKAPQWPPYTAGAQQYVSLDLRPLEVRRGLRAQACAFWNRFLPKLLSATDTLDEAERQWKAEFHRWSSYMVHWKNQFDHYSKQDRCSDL

Compound | outcome | AC50
CCCCCCCC(=O)O | inactive | 
CCCCC(CC)COC(=O)c1ccc(C(=O)OCC(CC)CCCC)cc1 (stereo not drawn) | inactive | 
COc1cc(C(C)C)c2c(c1)S(=O)(=O)N(COc1cc(=O)n3cccc(OCCN4CCCCC4)c3n1)C2=O |  | 5.52 µM (active)
COC(=O)c1ccccc1S(=O)(=O)NC(=O)Nc1nc(OC(F)F)cc(OC(F)F)n1 | inactive | 
CC(C)CCCCCCCOC(=O)CCCCC(=O)OCCCCCCCC(C)C |  | 7.43 µM (active)
CC[C@H]1CC[C@H](NCc2cc3c(cc2OC)[C@H]2C[C@H]2C(=O)N3C)[C@H](c2ccccc2)N1 |  | 20.5 µM (active)
O=C1OC(c2ccc(O)cc2)(c2ccc(O)cc2)c2ccccc21 | inactive | 
CCCCC(CC)COC(=O)CCCCCCCCC(=O)OCC(CC)CCCC (stereo not drawn) |  | 16.7 µM (active)
c1ccc2c(c1)-c1cccc3c1c-2cc1ccccc13 | inactive | 
CCN(CC)CCNc1ccc(CNC=O)c2sc3ccc(OC)cc3c(=O)c12 |  | 13.9 µM (active)
CCc1nc(N)nc(N)c1-c1ccc(Cl)cc1 | inactive | 
CCCCCCOC(=O)CC(CC(=O)OCCCCCC)(OC(=O)CCC)C(=O)OCCCCCC | inactive | 
CCCCC(CC)COP(=O)(OCC(CC)CCCC)OCC(CC)CCCC (stereo not drawn) |  | 32.7 µM (active)
CCOC(=O)c1ccc(C2CCC(NC[C@H](O)COc3ccc(O)c(NS(C)(=O)=O)c3)CC2)cc1 (stereo partly drawn) |  | 23.4 µM (active)
CCCCCOC(C)=O | inactive | 

target: human Fibroblast Growth Factor Receptor 1 (FGFR1), FGFR1 (gene 2260) (UniProt P11362); assay: NVS_ENZ_hFGFR1: NovaScreen (NVS) Enzymatic Assay for human Fibroblast Growth Factor Receptor 1 (FGFR1) (AID 2283159)
Outline: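 Cell-free recombinant kinase with fluorescent substrate, product separated by electrophoretic mobility shift; read 1 hour after dosing, loss of signal relative to DMSO. Initial screen in duplicate at 25 uM, actives followed in concentration series.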

human Fibroblast Growth Factor Receptor 1 (FGFR1), FGFR1 (gene 2260), sequence (P11362 whole entry, looked up): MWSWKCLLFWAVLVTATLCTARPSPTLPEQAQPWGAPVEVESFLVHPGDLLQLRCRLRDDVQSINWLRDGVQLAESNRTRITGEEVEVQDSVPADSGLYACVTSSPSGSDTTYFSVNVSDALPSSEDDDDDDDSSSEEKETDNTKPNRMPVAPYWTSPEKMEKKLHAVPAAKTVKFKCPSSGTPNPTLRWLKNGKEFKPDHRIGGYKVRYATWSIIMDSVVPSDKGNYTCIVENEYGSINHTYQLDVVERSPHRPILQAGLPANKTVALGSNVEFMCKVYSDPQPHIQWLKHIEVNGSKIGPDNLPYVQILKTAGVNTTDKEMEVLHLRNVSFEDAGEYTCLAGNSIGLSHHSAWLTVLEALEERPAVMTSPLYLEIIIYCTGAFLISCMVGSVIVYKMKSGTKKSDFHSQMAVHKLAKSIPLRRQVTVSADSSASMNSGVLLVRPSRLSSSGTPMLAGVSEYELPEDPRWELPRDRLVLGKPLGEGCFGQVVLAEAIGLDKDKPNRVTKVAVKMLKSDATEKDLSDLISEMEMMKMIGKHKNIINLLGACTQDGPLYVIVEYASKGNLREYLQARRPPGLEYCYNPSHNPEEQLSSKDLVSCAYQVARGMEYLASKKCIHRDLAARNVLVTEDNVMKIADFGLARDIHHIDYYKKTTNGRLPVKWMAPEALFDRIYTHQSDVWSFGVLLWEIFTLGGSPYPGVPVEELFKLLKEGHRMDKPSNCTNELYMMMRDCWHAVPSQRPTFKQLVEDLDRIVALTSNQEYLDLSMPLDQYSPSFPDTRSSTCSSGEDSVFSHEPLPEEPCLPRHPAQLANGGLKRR

Compound | outcome
CCCCCCCC(=O)O | inactive
CC(C)CCCCCCc1ccc(O)cc1 | inactive
CC[C@H](C)C(=O)O[C@H]1C[C@@H](C)C=C2C=C[C@H](C)[C@H](CC[C@@H]3C[C@@H](O)CC(=O)O3)[C@H]21 | inactive
CNC(=O)[C@H]1O[C@@H](n2cnc3c(NCc4cc(Cl)ccc4OCc4cc(C)no4)ncnc32)[C@H](O)[C@@H]1N | inactive
CC(C)NCC(O)c1ccc(O)c(O)c1 (stereo not drawn) | inactive

target: Protein deacetylase HDAC6 (Homo sapiens) (UniProt Q9UBN7); assay: NVS_ENZ_hHDAC6: NovaScreen (NVS) Enzymatic Assay for human Histone Deacetylase 6 (HDAC6) (AID 2283164)
Outline: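 Concentration-response runs up to 50 uM followed a duplicate 25 uM single-point screen. Deacetylase activity of recombinant human HDAC6 read by fluorescence after 1 h, with mobility-shift separation of substrate and product; DMSO as baseline.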

Protein deacetylase HDAC6 (Homo sapiens), sequence (Q9UBN7 whole entry, looked up): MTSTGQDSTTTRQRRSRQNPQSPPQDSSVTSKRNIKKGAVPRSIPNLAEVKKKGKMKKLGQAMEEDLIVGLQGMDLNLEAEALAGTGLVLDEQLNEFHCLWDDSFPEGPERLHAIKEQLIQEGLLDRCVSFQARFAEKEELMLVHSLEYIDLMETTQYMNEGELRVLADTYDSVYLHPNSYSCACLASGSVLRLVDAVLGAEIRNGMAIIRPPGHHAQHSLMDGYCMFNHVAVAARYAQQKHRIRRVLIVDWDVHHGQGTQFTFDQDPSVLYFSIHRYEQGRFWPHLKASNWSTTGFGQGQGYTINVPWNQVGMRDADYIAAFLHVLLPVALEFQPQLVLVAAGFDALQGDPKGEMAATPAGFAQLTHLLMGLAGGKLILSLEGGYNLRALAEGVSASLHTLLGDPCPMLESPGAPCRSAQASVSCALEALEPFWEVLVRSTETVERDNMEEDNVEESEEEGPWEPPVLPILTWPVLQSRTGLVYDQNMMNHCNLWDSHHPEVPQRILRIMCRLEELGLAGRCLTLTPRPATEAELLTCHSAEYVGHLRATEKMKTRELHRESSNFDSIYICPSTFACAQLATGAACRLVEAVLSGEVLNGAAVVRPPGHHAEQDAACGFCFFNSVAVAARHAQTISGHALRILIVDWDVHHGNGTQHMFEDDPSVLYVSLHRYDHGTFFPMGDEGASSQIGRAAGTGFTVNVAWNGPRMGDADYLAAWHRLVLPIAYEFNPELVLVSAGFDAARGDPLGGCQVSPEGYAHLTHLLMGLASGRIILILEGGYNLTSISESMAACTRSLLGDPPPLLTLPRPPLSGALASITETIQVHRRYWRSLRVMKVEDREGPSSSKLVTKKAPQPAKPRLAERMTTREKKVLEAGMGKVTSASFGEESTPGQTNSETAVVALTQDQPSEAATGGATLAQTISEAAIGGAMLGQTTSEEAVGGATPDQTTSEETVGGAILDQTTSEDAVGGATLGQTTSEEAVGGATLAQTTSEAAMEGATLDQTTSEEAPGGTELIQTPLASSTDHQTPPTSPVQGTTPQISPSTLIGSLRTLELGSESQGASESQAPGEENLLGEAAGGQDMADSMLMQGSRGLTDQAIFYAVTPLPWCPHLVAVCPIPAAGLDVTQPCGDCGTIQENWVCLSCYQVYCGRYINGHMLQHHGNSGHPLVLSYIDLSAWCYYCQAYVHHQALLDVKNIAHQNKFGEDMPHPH

Compound | outcome
CC(C)CCCCCCc1ccc(O)cc1 | inactive
CCc1ccc(O)c(C(C)(C)C)c1 | inactive
CC[C@H](C)C(=O)O[C@H]1C[C@@H](C)C=C2C=C[C@H](C)[C@H](CC[C@@H]3C[C@@H](O)CC(=O)O3)[C@H]21 | inactive

target: human Phosphatase and Tensin Homolog (PTEN), PTEN (gene 5728) (UniProt P60484); assay: NVS_ENZ_hPTEN: NovaScreen (NVS) Enzymatic Assay for human Phosphatase and Tensin Homolog (PTEN) (AID 2283203)
Outline: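 Loss of fluorescent product signal after mobility-shift separation reports PTEN activity, recombinant human enzyme, 1 h after compound addition. Single 25 uM duplicate screen, then concentration-response on actives; DMSO baseline.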

human Phosphatase and Tensin Homolog (PTEN), PTEN (gene 5728), sequence (P60484 whole entry, looked up): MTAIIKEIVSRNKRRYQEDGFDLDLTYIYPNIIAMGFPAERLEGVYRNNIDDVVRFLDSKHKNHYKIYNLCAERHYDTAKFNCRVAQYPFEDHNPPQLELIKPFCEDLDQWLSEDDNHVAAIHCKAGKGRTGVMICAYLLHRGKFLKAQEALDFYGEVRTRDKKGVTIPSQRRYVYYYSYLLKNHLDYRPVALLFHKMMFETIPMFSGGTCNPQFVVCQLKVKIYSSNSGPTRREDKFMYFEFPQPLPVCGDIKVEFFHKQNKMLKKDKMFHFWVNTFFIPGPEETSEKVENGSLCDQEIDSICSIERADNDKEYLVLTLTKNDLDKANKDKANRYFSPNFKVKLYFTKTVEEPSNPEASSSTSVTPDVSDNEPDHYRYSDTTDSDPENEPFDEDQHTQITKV

Compound | AC50 | outcome
O=C1OC2(c3cc(Br)c(O)c(Br)c3Oc3c2cc(Br)c(O)c3Br)c2c(Cl)c(Cl)c(Cl)c(Cl)c21 | 0.851 µM (active) | 
CC(C)CCCCCCc1ccc(O)cc1 |  | inactive
CC[C@H](C)C(=O)O[C@H]1C[C@@H](C)C=C2C=C[C@H](C)[C@H](CC[C@@H]3C[C@@H](O)CC(=O)O3)[C@H]21 |  | inactive
